Compound activity from PubChem BioAssay.
pPAFAH inh: inhibitors of human plasma PAF acetylhydrolase (pPAFAH). AID 463082. recombinant pPAFAH, FP-rhodamine probe fluorescence polarization. inhibition, % at 3.39 µM. actives 1.5% (n = 330,000). Q13093;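 active = inhibition above the mean inhibition across the screen plus 3 SD, cut at about 25% in these data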;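 also: inhibitors block binding of the rhodamine activity-based probe so polarization drops; 0% = enzyme with DMSO and 100% = wells lacking pPAFAH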
Target sequence (Q13093 whole entry, looked up): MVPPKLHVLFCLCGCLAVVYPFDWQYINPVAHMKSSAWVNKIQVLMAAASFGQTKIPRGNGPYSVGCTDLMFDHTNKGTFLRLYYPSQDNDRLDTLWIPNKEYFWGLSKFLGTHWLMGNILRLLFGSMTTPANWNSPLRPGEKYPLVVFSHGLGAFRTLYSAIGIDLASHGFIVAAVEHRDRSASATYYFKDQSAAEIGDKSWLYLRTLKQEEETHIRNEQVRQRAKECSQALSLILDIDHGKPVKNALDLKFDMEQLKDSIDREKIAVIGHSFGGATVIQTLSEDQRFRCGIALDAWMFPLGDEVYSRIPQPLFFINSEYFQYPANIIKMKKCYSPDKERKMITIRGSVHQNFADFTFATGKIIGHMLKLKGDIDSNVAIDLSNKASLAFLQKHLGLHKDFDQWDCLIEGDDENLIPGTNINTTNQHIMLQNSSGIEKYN
PKA-R2B act: activators of human PKA-R2B complex; P22694+P31323; PKA-R2B holoenzyme dissociation, Cy5-IP20 fluorescence polarization; R2B truncated from residue 108, S112A mutant; 0% DMSO only, 100% 113 µM cGMP; activation, % at 11.4 µM; actives 0.079% (n = 340,000); AID 504700;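 active = activation above a cutoff set at the mean over all compounds plus 3 SD, cut at about 18% in these data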;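 also: higher means more holoenzyme dissociation and a rise in polarization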
PKA-R1A act: activators of PKA-R1A complex | P00514+P68181 | PKA-R1A dissociation, Cy5-IP20 fluorescence polarization; scaled: DMSO 0%, 113 µM cGMP 100% | activation, % at 11.4 µM | actives 0.083% (n = 340,000) | AID 504707;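 active = percent activation above the mean of all tested compounds plus 3 SD, cut at about 19% in these data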;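 also: higher means more PKAc released from R1A so a rise in polarization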
PAFAH2 FP inh: PAFAH2 (human) inhibition. recombinant PAFAH2, FP-rhodamine activity probe, fluorescence polarization. inhibition, % at 3.39 µM. actives 0.99% (n = 340,000). AID 492956;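 active = inhibition above the mean over all tested compounds plus 3 SD, cut at about 30% in these data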;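 also: inhibitors block probe labeling of enzyme so polarization drops; 0% = enzyme with DMSO and 100% = wells lacking PAFAH2 protein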
PAFAH1B3 inh: PAFAH1B3 (human) inhibition; Q15102; actives 0.28% (n = 340,000); AID 492972; inhibition, % at 3.39 µM; recombinant PAFAH1B3, FP-rhodamine probe, fluorescence polarization;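 active = inhibition above the screen-wide average of all tested compounds plus 3 SD, cut at about 25% in these data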;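 also: 0% = enzyme with DMSO only and 100% = wells lacking PAFAH1B3 protein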
Target sequence (Q15102 whole entry, looked up): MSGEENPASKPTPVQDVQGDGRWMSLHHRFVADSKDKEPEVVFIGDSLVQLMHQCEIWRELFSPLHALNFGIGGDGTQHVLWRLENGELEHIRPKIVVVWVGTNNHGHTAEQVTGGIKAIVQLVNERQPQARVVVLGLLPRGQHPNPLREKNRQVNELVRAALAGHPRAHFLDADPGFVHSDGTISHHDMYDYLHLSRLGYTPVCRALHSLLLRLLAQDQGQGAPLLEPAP
PAFAH1B2 inh: PAFAH1B2 (human) inhibition. inhibition, % at 3.39 µM. recombinant PAFAH1B2, FP-rhodamine activity probe, fluorescence polarization. AID 492953. actives 1.2% (n = 340,000);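 active = inhibition above the mean of all tested compounds plus 3 SD, cut at about 24% in these data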;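 also: 0% = enzyme with DMSO and 100% = wells lacking PAFAH1B2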
An asterisk follows results filed as active; . = no result shown. In the library only some 2.6% were active in any assay of this set; here they are far more common.

SMILES | pPAFAH inh | PKA-R2B act | PKA-R1A act | PAFAH2 FP inh | PAFAH1B3 inh | PAFAH1B2 inh
COc1cccc(CNC(=O)c2ccccc2-c2ccccc2C(=O)O)c1 | -2.2 | -6.7 | -7.0 | 6.6 | 7.6 | 6.3
O=c1c2ccccc2nc(COc2ccccc2)n1/N=C/c1cc([N+](=O)[O-])ccc1O | 25.7* | 0.1 | -7.9 | -11.5 | 5.6 | -0.7
O=C(CCc1ccccc1)c1c(O)cc(O)cc1O | 10.3 | -18.9 | -22.8 | 4.4 | 1.5 | 42.3*
CN(C(=O)COC(=O)c1ccc2ccccc2n1)c1ccccc1 | 6.7 | 8.0 | -5.2 | 3.7 | 8.4 | -2.0
CN(C(=O)NC1CCCCC1)c1ccccc1 | 1.2 | -5.2 | -6.8 | -1.6 | 10.2 | 4.8
Cc1cc(Cl)ccc1C(=O)C1CCCN(C(=O)c2ccsc2)C1 (stereo not drawn) | 4.9 | 7.8 | 2.6 | 1.0 | 7.0 | 4.5
CCn1cc(C(=O)NCCC(=O)NCCCO)c(=O)c2cc3c(cc21)OCO3 | 7.9 | -10.4 | -1.6 | 0.0 | 3.9 | -1.2
COc1ccc(CCN(C)C(=O)c2ccc(S(=O)(=O)Nc3ccccc3C)cc2)cc1OC | 25.3* | . | . | . | . | .
Cc1ccc(C(=O)Nc2ncc(Cc3ccc(F)cc3)s2)o1 | 2.2 | -5.3 | -18.5 | 6.4 | 1.8 | 28.2*
COc1ccc(Cn2c(O)c(C=Nc3ccccc3C(=O)O)c3ccccc3c2=O)cc1 | 26.6* | 1.9 | -4.0 | 37.0* | 10.1 | 4.1
CCN1CCN(CCC(=O)Nc2ccccc2C)CC1 | 0.7 | 8.2 | -7.3 | -1.5 | -1.3 | -4.5
O=c1[nH]nc(Sc2ccccc2)c(=S)[nH]1 | . | 7.4 | 0.1 | . | . | .
N#Cc1ccc(S(=O)(=O)N2CCC(C(=O)N3CCN(Cc4ccc5c(c4)OCO5)CC3)CC2)cc1 | -1.6 | 1.0 | -0.8 | 3.1 | 8.1 | 4.3
CCSc1n[nH]c2nc3c(c(=O)n12)C1(CCCCC1)Cc1ccccc1-3 | 3.9 | 2.3 | -4.7 | 57.7* | 3.2 | 82.3*
CCN(c1ccccc1)S(=O)(=O)c1cc(C(=O)O)ccc1C | 14.8 | -0.2 | -4.5 | 15.8 | 16.1 | 52.7*
O=C1CC(SCCc2nc3ccccc3[nH]2)C(=O)N1c1ccc(Cl)cc1 (stereo not drawn) | 2.4 | 2.9 | 11.8 | -7.3 | 0.9 | 31.5*
O=C(CCSc1ccccc1)NC1CCCC1 | 0.6 | -6.0 | 5.8 | -7.0 | 4.9 | 8.7
O=C(O)/C=C\C(=O)Nc1ccc(N2CCN(c3ccc(Cl)cc3)CC2)cc1 | 15.3 | -1.9 | 7.1 | 4.8 | 4.4 | 24.7*
Cc1ccc(C(C)C)c(OCCNCCc2ccccc2)c1 | 1.4 | 5.5 | 3.7 | -3.2 | 8.1 | -0.1
CC(=O)Nc1ccc(S(=O)(=O)N(C)CC(=O)OCC(=O)NC(C)C23CC4CC(CC(C4)C2)C3)cc1 (stereo not drawn) | -3.0 | 4.5 | 1.6 | 6.8 | 8.2 | 24.7*
O=C(Cc1ccc(Cl)cc1)NNC(=O)C(=O)NC1CCCCC1 | 5.0 | 2.5 | 1.0 | 6.8 | 2.1 | 27.3*
CC1CCC(NC(=O)CSc2nnc(-c3cccnc3)o2)CC1 (stereo not drawn) | 5.1 | 5.9 | -2.8 | 1.5 | 1.2 | 3.6
C/C(=N\Nc1ccc(Cl)c(C(=O)O)c1)c1ccc(Br)s1 | 26.9* | 7.6 | -7.7 | 10.9 | 6.9 | 6.7
Cn1c(N)c(NC(=S)NC2CCCCC2)c(=O)n(C)c1=O | . | 3.9 | -9.6 | -5.1 | 2.5 | 6.8
O=C1NCCOC(=O)[C@@H](Cc2ccc(F)cc2)C/C=C\C[C@@H]1CC(=O)N(CCO)Cc1ccccc1 | 4.4 | 2.4 | -5.7 | -0.8 | 1.2 | 26.4*
SMILES | pPAFAH inh | PKA-R2B act | PKA-R1A act | PAFAH2 FP inh | PAFAH1B3 inh | PAFAH1B2 inh
C[C@@H]1CN([C@H](C)CO)C(=O)CCCn2nncc2CO[C@@H]1CN(C)C(=O)c1ccncc1 | . | 0.4 | -2.9 | . | . | .
CCN(C(=O)COC(=O)c1ccc(Cl)cc1N)C1CCCCC1 | 3.5 | -10.9 | -8.1 | 1.1 | 6.8 | 4.0
COc1ccc(NC(=O)Cc2cccc(F)c2)cc1S(=O)(=O)Nc1ccccc1Cl | 29.8* | -4.6 | -1.0 | 1.7 | 5.0 | 6.3
OCCC1CN(Cc2c(F)cccc2Cl)CCN1C1CCCCC1 (stereo not drawn) | 32.5* | 1.3 | -7.9 | -5.3 | -0.8 | -3.9
CC1(C)CC(=O)C2=C(C1)NC(SCC(=O)Nc1ccccc1)=C(C#N)C21CCCCC1 | 5.7 | 8.1 | 4.8 | 0.0 | -1.7 | 4.2
CC(=O)Nc1ccc(C(=O)OCC(=O)NC2CCCCCC2)cc1 | . | 5.5 | 14.7 | . | . | .
CCC(CC)C(=O)Nc1nnc(S(=O)(=O)Nc2ccccc2C)s1 | 15.5 | -0.6 | 3.2 | 7.5 | 4.6 | 8.8
O=C(COC(=O)Cc1ccc(Cl)cc1)NCc1ccc2c(c1)OCO2 | . | -0.4 | -0.8 | -3.9 | 6.7 | 7.3
O=C1c2ccccc2[C@@H]2C[C@@H](O)[C@H](Nc3cccc4ccccc34)CCN12 | 11.8 | 1.7 | -3.6 | 2.3 | 11.2 | 2.5
CCN(c1ccccc1)S(=O)(=O)c1cc(C(=O)Nc2ccc(F)c(F)c2)ccc1F | -6.3 | -11.9 | -4.2 | -40.8 | -27.5 | 11.1
COc1cc2cc[n+](Cc3ccc([N+](=O)[O-])cc3)cc2cc1OC | -6.2 | -4.2 | 2.5 | 2.4 | -2.8 | -2.6
O=C(Cc1ccc(Cl)cc1)Nc1ncc([N+](=O)[O-])s1 | . | -6.8 | -7.7 | 9.5 | 2.6 | 15.9
Cc1ccc(/C(N)=N/OC(=O)CCc2ccccc2)cc1 | 3.9 | -3.2 | -3.5 | 2.9 | 1.9 | 9.0
O=c1oc(-c2cccnc2)nc2ccccc12 | 2.7 | -6.6 | -6.5 | 6.2 | -1.7 | -1.6
CCOc1ccccc1N1CC(C(=O)N(CC)CC(=O)Nc2ccc3c(c2)OCCO3)CC1=O (stereo not drawn) | -0.8 | -4.2 | -2.6 | 4.3 | -5.2 | 2.7
CC(C)(CNC(=O)c1cccc(NS(=O)(=O)c2ccc(Br)cc2)c1)N1CCOCC1 | 7.3 | 5.8 | 15.7 | 1.8 | 6.4 | 27.2*
CN(C(=O)COC(=O)c1cc([N+](=O)[O-])ccc1N1CCCC1)C1CCS(=O)(=O)C1 (stereo not drawn) | -6.9 | -2.7 | 10.0 | -2.2 | 8.2 | 2.0
CC(C)(C)c1ccc(NC(=O)N2CCCN(c3ccc([N+](=O)[O-])cn3)CC2)cc1 | 6.0 | -1.6 | 6.0 | 3.7 | 1.3 | 25.4*
COCCN1C=C2C(=O)C(C)(OC(=O)CCC(=O)OC)C(=O)C(Br)=C2C=C1c1ccc(OC)cc1 (stereo not drawn) | 9.2 | 1.8 | -0.7 | 0.9 | 7.6 | 12.7
COc1ccc(S(=O)(=O)Oc2cccc(C(=S)N3CCOCC3)c2)cc1 | -1.7 | 0.8 | -1.4 | 1.1 | 1.2 | 26.4*
CN(C)C(CNC(=O)c1ccc(S(=O)(=O)Nc2ccccc2)cc1)c1ccco1 (stereo not drawn) | 29.3* | -0.7 | -9.5 | 1.1 | 5.6 | 1.8
COCCCNC(=O)COC(=O)c1ccc(-c2nc3ccccc3s2)s1 | 27.7* | -0.4 | 2.9 | -1.4 | 7.4 | 4.6
